# Screening data deposited in PubChem BioAssay by Bradner/Qi Labs at DFCI.
# CBX7 AlphaScr: CBX7 chromodomain binding inhibitors, primary screen, biochemical, AlphaScreen; Chromobox protein homolog 7 (Homo sapiens), O95931; AlphaScreen His6-CBX7 / biotin-H3K27me3 peptide binding; stronger effect = lower value; normalised signal (fraction of DMSO) (no concentration beside the values); 66,000 compounds, 1.1% hits; in the data active means normalised signal below about 0.5
# Target sequence (O95931 whole entry, looked up): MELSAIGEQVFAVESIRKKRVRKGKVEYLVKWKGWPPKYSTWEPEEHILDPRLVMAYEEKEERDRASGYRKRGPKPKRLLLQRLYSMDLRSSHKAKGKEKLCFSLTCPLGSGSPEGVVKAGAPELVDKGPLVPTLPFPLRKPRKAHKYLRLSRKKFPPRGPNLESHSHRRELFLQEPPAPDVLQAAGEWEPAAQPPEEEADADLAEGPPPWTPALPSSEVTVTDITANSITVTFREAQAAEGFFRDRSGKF
# An asterisk follows results filed as active; ! = repeats disagree. The full list was thinned out, with hits kept by preference.
SMILES,CBX7 AlphaScr
Cc1ccc2[nH]c3c(c2c1)CCCC3Nc1ccccc1 (stereo unspecified),0.71
Cc1ccc(C)c(NC(=O)CSc2nccn2-c2ccc(Cl)cc2)c1,0.798
Cc1cccc(OCc2nc(C#N)c(NCCN(C)C)o2)c1,1.01
CC1=C(c2ccc(C)cc2)S(=O)(=O)NC1=NCC(=O)O,1
COc1ccc(OC)c(NC2c3ccccc3C(=O)N2c2ccccn2)c1 (stereo unspecified),0.722
Cc1ccc(S(=O)(=O)c2nc(C)oc2NCc2ccccc2)cc1,0.997
O=C(Nc1ccc(Cl)cc1)c1cc2c(s1)-c1ccccc1OC2,1.1
O=C1CCCC2=C1C(c1ccsc1)CC(=O)N2c1ccc(Br)cc1F (stereo unspecified),1.14
COc1cccc(CNc2ccc3c(c2)ncn3C(C)(C)C)c1OC,0.639
CCCN1CCN(CCCNC(=O)C2CCCN(c3nc4ccc(OCC)cc4s3)C2)CC1 (stereo unspecified),1.03
CCSc1nnc(-c2c[nH]c3ccccc23)n1C,1.07
Oc1ccccc1-c1nc(-c2ccc(F)cc2)c(-c2ccc(F)cc2)[nH]1,0.7
Cc1ccc(NC(=O)Cn2cc(S(=O)(=O)c3ccccc3)c(=O)c3ccccc32)cc1Cl,0.987
COc1ccc(CCNc2nc(-c3sc(N)nc3C)cs2)cc1OC,0.352*
N#Cc1nc(COc2ccc(Cl)cc2)oc1N1CCOCC1,1.22
O=C(NCCN1CCCCCC1)c1ccc2c(c1)ncn2C1CCCC1,1.09
Cc1ccc(NC2c3ccccc3C(=O)N2Cc2ccccc2)cc1 (stereo unspecified),0.89
c1ccc(-c2nc(-c3c[nH]c4ccccc34)[nH]c2-c2ccccc2)cc1,0.802
CCOc1ccc2nc(N3CCCC(C(=O)N4CCC(C(N)=O)CC4)C3)sc2c1 (stereo unspecified),1.02
CCN(CC)c1ccc(Nc2nc(-c3c(C)nc4sccn34)cs2)cc1,0.104*
Cc1ccc(Nc2nc(-c3sc(N)nc3C)cs2)cc1,0.382*
O=C(CC1Sc2ccccc2NC1=O)Nc1ccc2c(c1)OCO2 (stereo unspecified),0.889
Cc1cccc(OCCn2c(C)nc3ccccc32)c1,1.15
CCCN1Cc2cccc(C(=O)Nc3ccc(C)c(Cl)c3)c2C1=O,1.06
CCOc1ccc(N2C(=O)c3ccccc3C2Nc2ccc(C)cc2)cc1 (stereo unspecified),0.917
SMILES,CBX7 AlphaScr
CC(NC(=O)C1CCCN(C(=O)c2cc3sccc3n2C)C1)C12CC3CC(CC(C3)C1)C2 (stereo unspecified),0.685
O=C(CN1C(=O)CCSc2ccccc21)NCCc1ccccc1,1.05
COc1ccc(NC(=O)CSc2nc(-c3ccc4c(c3)OCO4)cn2-c2ccccc2)cc1,0.813
COc1ccc(Nc2c(-c3ccccn3)nc3ccc(Cl)cn23)cc1,0.718
CCOc1ccc(Nc2nc(-c3sc(NC(=O)c4ccccc4)nc3C)cs2)cc1,0.425*
COc1ccc(OC)c(Nc2nc(-c3sc(NC(C)=O)nc3C)cs2)c1,0.652
O=C(Nc1nccs1)c1ccc(NC(=O)C(F)(F)F)cc1,0.99
CCOC(=O)N1CCN(c2ccc3nnc(C(F)(F)F)n3n2)CC1,0.988
Cc1ccn2c(NC3CCCCC3)c(-c3ccccn3)nc2c1,0.46*
COC(=O)CNc1c(-c2ccccn2)nc2cnccn12,0.984
CC(C)OCc1ccc(O)c2ncccc12,0.00412*
COc1cc2c(=O)c(S(=O)(=O)c3ccccc3)cn(Cc3ccccc3)c2cc1OC,0.939
CCCC1CCC(c2nc(-c3ccc(OC(F)F)cc3)no2)CC1 (stereo unspecified),1.25
CC(C)CCNC(=O)CCN1C(=O)COc2ccccc21,0.978
COc1ccc(-c2csc(Nc3ccccc3OC)n2)cc1F,1.01
FC(F)(F)c1nc2ccccc2nc1N1CCN(c2ccccc2)CC1,1.02
CNc1nc2nonc2nc1Nc1ccc(I)cc1,0.852
Cc1onc(-c2c(Cl)cccc2Cl)c1C(=O)NCC1CCCO1 (stereo unspecified),0.997
CCc1ccc2oc(-c3ccc(NC(=O)c4ncn[nH]4)cc3)nc2c1,0*
Cc1ccc(-c2csc(NC(=O)c3cccc(Oc4ccccc4)c3)n2)cc1,1.06
CCN(CC)CC(O)Cn1c(C)c(C)c2ccccc21 (stereo unspecified),0.969
COc1ccc(-c2nc(-c3cccs3)c(-c3cccs3)[nH]2)cc1,0.916
Cc1oc(-c2ccccc2F)nc1CN1CCC(C(=O)NCc2ccc3c(c2)OCO3)CC1,0.946
O=C(Cc1ccccc1)Nc1c2c(nc3ccccc13)CCC2,0.791
Cc1ccn2c(NC(=O)C3CC3)c(-c3ccc(F)cc3)nc2c1,1.13
SMILES,CBX7 AlphaScr
c1ccn2c(Nc3ccc4c(c3)OCCO4)c(-c3ccc(N4CCOCC4)cc3)nc2c1,0.998
Cc1ccc2[nH]c(C)c(CCNS(=O)(=O)c3ccc(F)cc3)c2c1,0.452*
COc1ccccc1CNC(=O)c1nn(-c2ccccc2OC)c(=O)c2ccccc12,0.941
COc1ccc(CCNc2oc(COc3ccc(Cl)cc3)nc2C#N)cc1OC,0.954
N#Cc1ccc(-c2csc(NC(=O)c3sc4ccccc4c3Cl)n2)cc1,1.02
CCCc1nc(N2CCCCC2)c(C#N)c2c1CCCC2,1.06
CCCCCCCC(O)(CCN1CCCCC1)c1ccc(OC)cc1 (stereo unspecified),1.1
O=C(CN1C(=O)CC(c2ccccc2)Sc2ccccc21)Nc1ccccc1 (stereo unspecified),1.09
CCC1CCCCN1CCCNC(=O)CCN1C(=O)COc2ccccc21 (stereo unspecified),1.08
Cc1cccc(OCCCC(=O)Nc2nc3ccccc3s2)c1,1.01
c1ccc(CNC2CCCc3c2[nH]c2ccc(-c4ccccc4)cc32)cc1 (stereo unspecified),0.669
Cc1ccc(-c2noc(-c3ccccn3)n2)cc1,0.984
CCOc1ccccc1NC(=O)CSc1nccn1-c1cccc(Cl)c1,0.286*
Cc1ccc(-c2noc(C(C)Oc3ccc(Cl)cc3Cl)n2)cc1 (stereo unspecified),2.17
CCCn1cc(C2CC(=O)N(c3ccccc3C)C2=O)c2ccccc21 (stereo unspecified),0.464*
CCOc1ccc(N2C(=O)c3cccnc3C2Nc2ccc(Br)c(C)c2)cc1 (stereo unspecified),0.164*
CSCC[C@@H](C(=O)Nc1ccc(C)c(F)c1)N1Cc2ccccc2C1=O,0.531
O=C(CC1Sc2ccccc2NC1=O)Nc1ccc2c(c1)OCCO2 (stereo unspecified),1.24
O=C(NCCc1nc2ccccc2n1Cc1c(F)cccc1Cl)c1ccccc1,0.951
Cc1ccn2c(NC3CCCC3)c(-c3ccccn3)nc2c1,0.431*
O=C1C2=C(Nc3ccccc3SC2c2ccc3c(c2)OCO3)c2ccccc21 (stereo unspecified),0.354*
O=C1CSc2ccc(C(=O)NC3CCCCCCC3)cc2N1,1.1
COc1ccc(NC(=O)CC2Sc3ccccc3NC2=O)cc1OC (stereo unspecified),0.983
CCC(C(=O)NCCc1ccccc1)n1ncc2ccccc21 (stereo unspecified),1.09
COc1ccc(-c2nc(-c3ccccc3)c(-c3cccs3)[nH]2)cc1OC,0.514
COc1ccccc1C(=O)Nc1nc2ccccc2n1CCOc1ccccc1,0.836
COc1cccc(-c2nc(-c3ccccc3)c(-c3cccs3)[nH]2)c1OC,0.428*
NC(=O)c1c(NC(=O)CN2CCCCC2)sc2c1CCCC2,0.962
